Assay results as given in the supplement of paper PMC11018630.
Where a name gives a salt, the structure may show the parent alone. ± gives the standard deviation of the averaged measurements. Whole data set: some 1,100 compounds, median “day of extracellular matrix detachment from plate” near 16, cut for the lowest 2% near 10. The entries come from a sample that favours the lowest values as a whole.

The compounds below were run on RDEB dermal fibroblasts EB71 (assay: day of extracellular matrix detachment from plate (days); higher = delayed detachment (less fibrotic matrix)). Conditions: compound concentration: 10 uM.

| Structure (SMILES) | day of extracellular matrix detachment from plate |
| --- | --- |
| O=C(O[C@H]1C[C@H]2CC[C@@H](C1)[N+]21CCCC1)C(O)(c1ccccc1)c1ccccc1 [Trospium chloride] | 12 |
| O=C1CC[C@@]2(O)[C@H]3Cc4ccc(O)c5c4[C@@]2(CCN3CC2CC2)[C@H]1O5 [Naltrexone HCl] | 10 ± 1.7 |
| Cc1ccc(-c2nc3ccc(C)cn3c2CC(=O)N(C)C)cc1 [Zolpidem] | 17.7 ± 1.1 |
| C=CCN1CC[C@]23c4c5ccc(O)c4O[C@H]2C(=O)CC[C@@]3(O)[C@H]1C5 [Naloxone HCl] | 17.7 ± 3.5 |
| Cc1cccc(C(C)c2c[nH]cn2)c1C (stereo unspecified) [Medetomidine HCl] | 17 ± 5.2 |
| C=C1CC[C@@]2(O)[C@H]3Cc4ccc(O)c5c4[C@@]2(CCN3CC2CC2)[C@H]1O5 [Nalmefene HCl] | 13 |
| Cc1cccc([C@H](C)c2c[nH]cn2)c1C [Dexmedetomidine] | 18 |
| Cc1cccc(Cc2c[nH]cn2)c1C [Detomidine HCl] | 14.7 ± 7.4 |
| O=C(O[C@H]1C[N+]2(CCCOc3ccccc3)CCC1CC2)C(O)(c1cccs1)c1cccs1 [Aclidinium Bromide] | 16.7 ± 2.3 |
| N[C@@H]1C[C@H]1c1ccccc1 [Tranylcypromine (2-PCPA) HCl] | 13 |
| Cc1cccc([C@H](C)c2c[nH]cn2)c1C [Dexmedetomidine HCl (Precedex)] | 10 ± 1.7 |
